Cav32 inh: Cav3.2 calcium influx blockers – cell-based, Fluo-4 calcium fluorescence, FDSS, MLSMR library, primary screen; 100,000 tested, 4% active; B-score at 10 µM; Voltage-dependent T-type calcium channel subunit alpha-1H (Homo sapiens), O95180; Cav3.2-expressing cells; active compounds read low;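 active = single-dose well whose peak fluorescence ratio is a statistical outlier from its plate by either plate-standardised score or position-corrected B-score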
CYP2C9 act: human CYP2C9 activators, primary screen, biochemical, luminescence; Cytochrome P450 2C9 (Homo sapiens), P11712; recombinant CYP2C9, luciferin-H conversion; active compounds read high; factor 1 = untreated enzyme, 0 = blocked; activation factor at 5 µM; 96,000 tested, 1.4% active; AID 1024, 2008;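 active = activation factor of 2 or more for CYP2C9 at a 5 µM dose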;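 also: 0 = sulfaphenazole-blocked wells and 1 = vehicle-only wells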
Pyk2 oligo antag: antagonists of Pyk2 self-association, primary screen, Q293 cells, FERM NanoBiT luminescence, HTS. 99,000 tested, 0.83% active. z-score (the deposit names both 25 µM and 10 µM). active compounds read low. Protein-tyrosine kinase 2-beta (Homo sapiens), Q14289;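 active = Z-score of -3 or lower, scaled per plate to the spread of control and sample wells; inactive = z-score above -3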;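 also: negative z-score means lost luminescence so less FERM oligomerization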
CYP2C19 activ: human CYP2C19 activators, primary screen, biochemical, luminescence; Cytochrome P450 2C19 (Homo sapiens), P33261; 96,000 tested, under 10 active; recombinant CYP2C19, luciferin-H EGE luminescence; active compounds read high; 0 = fully inhibited enzyme, 1 = untreated enzyme; activation factor at 5 µM;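 active = activation factor of at least 2 at 5 µM in the primary screen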;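 also: 0 = wells with 2.5 mM tranylcypromine and 1 = vehicle-only wells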
CYP2C19 inh: blockers of cytochrome P450 2C19 activity – biochemical, luminescence, ADME assay, primary screen | CYP2C19 Supersomes, luciferin-H EGE luminescence, 30 min | inhibition, % at 5 µM | 96,000 tested, 21% active | AID 778, 2007 | P33261;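 active = CYP2C19 inhibition above a set limit at 5 µM in the primary screen, cut at about 50% in these data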;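 also: plate controls were negative control wells for no effect and 2.5 mM tranylcypromine positive control for full effect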
CYP2C9 inhib: blockers of cytochrome P450 2C9 activity – biochemical, luminescence, ADME assay, primary screen | CYP2C9 Supersomes, luciferin-H conversion | AID 777, 2007 | inhibition, % at 5 µM | 96,000 tested, 20% active;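 active = blocking of liver enzyme CYP2C9 beyond about 50% at 5 µM, limit read from the data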
An asterisk follows results filed as active. Only some compounds are listed: those with a hit (about 27% of all), similar ones and a draw of the others.

`Cc1ccc(C(=O)NNC(=O)c2ccc(SCC3CCCO3)c([N+](=O)[O-])c2)cc1` (centres undefined) gave Cav32 inh 0.37, CYP2C9 act 0.5, Pyk2 oligo antag 0.22, CYP2C19 activ 1.1, CYP2C19 inh -6 and CYP2C9 inhib 47.
CCOC(=O)c1c(C)[nH]c(C)c1C(=O)COC(=O)c1ccc(S(=O)(=O)N(CC)CC)cc1 was read as Cav32 inh -0.5, CYP2C9 act 0, Pyk2 oligo antag -1.5, CYP2C19 activ 0.2, CYP2C19 inh 84* and CYP2C9 inhib 97*.
Screening Cc1ccn2cc(CCNC(=O)C3CCCCC3)nc2c1 returned Cav32 inh 1, CYP2C9 act 1.1, CYP2C19 activ 0.8, CYP2C19 inh 24 and CYP2C9 inhib -7.
`O=C(COC(=O)C1CC1)Nc1ccc(Oc2ccccc2)cc1` gave Cav32 inh -1.4, CYP2C9 act 1.1, Pyk2 oligo antag -0.85, CYP2C19 activ 0.7, CYP2C19 inh 29 and CYP2C9 inhib -8.
For CCOC(=O)c1c(N)sc(C(O)(C(F)(F)F)C(F)(F)F)c1-c1ccccc1 the results were Cav32 inh -2.7, CYP2C9 act 0, Pyk2 oligo antag -0.89, CYP2C19 activ 0.1, CYP2C19 inh 90* and CYP2C9 inhib 99*.
For CCOC(=O)c1sc(NC(=O)CSc2nnc(C)s2)c(C(=O)OCC)c1C the results were Cav32 inh -3.6, CYP2C9 act 0.1, Pyk2 oligo antag -1.8, CYP2C19 activ 0.4, CYP2C19 inh 62* and CYP2C9 inhib 88*.
`COc1ccc(C(=O)NCc2cccnc2)cc1` gave Cav32 inh 0.28 and Pyk2 oligo antag 0.05.
`COc1ccccc1S(=O)(=O)Cc1ccc(C(=O)N2CCN(c3ccc(C)cc3)C(C)C2)o1` (centres undefined) gave Cav32 inh -0.85, CYP2C9 act 0.1, CYP2C19 activ 0.4, CYP2C19 inh 55* and CYP2C9 inhib 91*.
`CN(C)/C=c1\sc2c(C#N)cc(C(=O)c3ccc(Br)cc3)n2c1=O` gave Cav32 inh -6.9*, CYP2C9 act 1, Pyk2 oligo antag -1.1, CYP2C19 activ 1.1, CYP2C19 inh -5 and CYP2C9 inhib -2.
Screening O=C(NCc1cccc(C(F)(F)F)c1)C1CC2Cn3c(nc4ccccc43)C2N1Cc1ccccc1 (centres undefined) returned Cav32 inh -1.4.
For S=C(NCc1ccco1)Nc1cccc(Cl)c1 the results were Cav32 inh -0.17, CYP2C9 act 1.2, Pyk2 oligo antag 0.2, CYP2C19 activ 0.7, CYP2C19 inh 34 and CYP2C9 inhib -16.
O=C(c1cccs1)N1CCN(C/C=C/c2ccccc2)CC1 was read as Cav32 inh 0.7, CYP2C9 act 0.5, Pyk2 oligo antag -0.41, CYP2C19 activ 0.4, CYP2C19 inh 60* and CYP2C9 inhib 52*.
Screening COc1ccc(N2CCN(C(=O)Nc3cccc(C(F)(F)F)c3)CC2)cc1 returned Cav32 inh -3.7, CYP2C9 act 0.9, Pyk2 oligo antag 0.54, CYP2C19 activ 0.5, CYP2C19 inh 48 and CYP2C9 inhib 14.
Cc1cc(C)cc(N(CC(=O)N2CCn3c2nc2ccccc23)S(=O)(=O)c2c(C)noc2C)c1 was read as Cav32 inh -5.6*, CYP2C9 act 0.5, CYP2C19 activ 0.8, CYP2C19 inh 24 and CYP2C9 inhib 48.
Screening Cn1c(SC2CCCCC2=O)nnc1-c1ccncc1 (centres undefined) returned Cav32 inh 0.066, CYP2C9 act 0.8, Pyk2 oligo antag 0.69, CYP2C19 activ 0.3, CYP2C19 inh 70* and CYP2C9 inhib 16.
`CCCCc1nn(-c2cc(Cl)ccc2OC)c2c1C(=O)CC(C)(C)C2` gave Cav32 inh -3.2, CYP2C9 act 0.4, CYP2C19 activ 0.6, CYP2C19 inh 44 and CYP2C9 inhib 56*.
O=C1CC(N2CCN(c3ccccn3)CC2)C(=O)N1CC(c1ccccc1)c1ccccc1 (centres undefined) was read as Cav32 inh -6.3* and Pyk2 oligo antag -0.73.
O=C(NCC1COc2ccccc2O1)c1ccc(Cl)cc1 (centres undefined) was read as Cav32 inh -3.1, CYP2C9 act 1, Pyk2 oligo antag 1.1, CYP2C19 activ 0.3, CYP2C19 inh 74* and CYP2C9 inhib 1.
`NC(=O)c1oc2ccccc2c1NC(=O)CCc1ccccc1` gave Cav32 inh -0.026, CYP2C9 act 2.2*, CYP2C19 activ 0.2, CYP2C19 inh 82* and CYP2C9 inhib -124.
For O=C(CCSc1nc(-c2ccco2)cc(C(F)(F)F)n1)NCCc1ccccc1 the results were Cav32 inh -1.8, CYP2C9 act 0.5, Pyk2 oligo antag 0.06, CYP2C19 activ 0.6, CYP2C19 inh 39 and CYP2C9 inhib 51*.
O=C(c1ccc([N+](=O)[O-])cc1)N(Cc1ccc(Cl)cc1)N1C(=O)CCCC1=O was read as Cav32 inh 1.2, CYP2C9 act 0.9, Pyk2 oligo antag -0.07, CYP2C19 activ 0.5, CYP2C19 inh 51* and CYP2C9 inhib 12.
Screening CC(C)C(C)(C#N)NC(=O)CSc1nnc(-c2ccccc2)o1 (centres undefined) returned Cav32 inh -0.2, CYP2C9 act 0.9, Pyk2 oligo antag -0.78, CYP2C19 activ 0.3, CYP2C19 inh 68* and CYP2C9 inhib 9.
CCC(C)NS(=O)(=O)c1ccc(OCC(=O)Nc2ccc(F)cc2F)cc1 (centres undefined) was read as Cav32 inh -0.11 and Pyk2 oligo antag 1.8.
Screening Cc1ccc(C2C3=C(CC(C)(C)CC3=O)N(CCN3CCOCC3)C3=C2C(=O)CC(C)(C)C3)cc1 returned Cav32 inh 0.79, CYP2C9 act 1.1, Pyk2 oligo antag 2.4, CYP2C19 activ 1.1, CYP2C19 inh -10 and CYP2C9 inhib -6.

Compound activity (PubChem BioAssay)
